# Reference: the supplement of paper PMC8877412
# Where a name gives a salt, the structure may show the parent alone. ± gives the uncertainty stated by the source.
# Test system: NCC-PMP1-C1
# Experiment: cell viability relative to DMSO control; higher = less growth inhibition
# Details: 10 µM; 72 h
# Experimental: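 NCC-PMP1-C1 pseudomyxoma peritonei cells were seeded in 384-well plates coated with Matrigel and MEF (1e4 cells). Viability was read after 72 h by CCK-8 and expressed as % of the DMSO control, mean ± SD of duplicates.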
row,Structure (SMILES),cell viability [%]
1,Fc1ccc(C(c2ccc(F)cc2)N2CCN(C/C=C/c3ccccc3)CC2)cc1 [Flunarizine 2HCl],99.6 ± 22
2,CCC(C)n1ncn(-c2ccc(N3CCN(c4ccc(OCC5COC(Cn6cncn6)(c6ccc(Cl)cc6Cl)O5)cc4)CC3)cc2)c1=O (stereo not given) [Itraconazole],81.9 ± 2.1
3,O=P(O)(O)C(O)(Cn1ccnc1)P(=O)(O)O [Zoledronic Acid],109 ± 6
4,CCN1CCN(c2ccc(Nc3cc(N(C)C(=O)Nc4c(Cl)c(OC)cc(OC)c4Cl)ncn3)cc2)CC1,56.5 ± 0.47
5,COc1ccc2c(c1OC)C(=O)O[C@@H]2[C@H]1c2c(cc3c(c2OC)OCO3)CCN1C [Noscapine HCl],90.5 ± 4.2
6,C=CC(=O)N1CCC(Oc2cc3c(Nc4ccc(Cl)c(Cl)c4F)ncnc3cc2OC)CC1 [Poziotinib (HM781-36B)],76.9 ± 8.5
7,Cc1ccc(Nc2nccc(N(C)c3ccc4c(C)n(C)nc4c3)n2)cc1S(N)(=O)=O,72.5 ± 0.73
8,"C=CC(=O)Nc1cccc(Nc2nc(Nc3ccc(N4CCN(C(C)=O)CC4)cc3OC)ncc2C(F)(F)F)c1 [Rociletinib (CO-1686, AVL-301)]",57.8 ± 3.1
9,Nc1nc2n[nH]nc2c(=O)[nH]1 [Azaguanine-8],55.8 ± 6.5
10,Nc1cccc2c1C(=O)N(C1CCC(=O)NC1=O)C2=O (stereo not given) [Pomalidomide],99.2 ± 2.3
11,Cc1cn(-c2cc(NC(=O)c3ccc(C)c(Nc4nccc(-c5cccnc5)n4)c3)cc(C(F)(F)F)c2)cn1 [Nilotinib (AMN-107)],70.1 ± 16
12,C[C@@]12C[C@@]3(O)O[C@@H](O1)[C@]1(COC(=O)c4ccccc4)[C@H]3C[C@@]12O[C@@H]1O[C@H](CO)[C@@H](O)[C@H](O)[C@H]1O [Paeoniflorin],78.6 ± 9
13,C/C(=C\c1csc(C)n1)[C@@H]1C[C@@H]2O[C@]2(C)CCC[C@H](C)[C@H](O)[C@@H](C)C(=O)C(C)(C)[C@@H](O)CC(=O)N1,73.7 ± 4.9
14,Cn1nnc2c(C(N)=O)ncn2c1=O [Temozolomide],118 ± 5.8
15,Nc1nc2[nH]cnc2c(=S)[nH]1 [Thioguanine],88.9 ± 9.4
16,CCCCCOC(=O)Nc1nc(=O)n([C@@H]2O[C@H](C)[C@@H](O)[C@H]2O)cc1F [Capecitabine],98.9 ± 16
17,C=C1C[C@@H]2CC[C@@]34C[C@H]5O[C@H]6[C@@H](O3)[C@H]3O[C@H](CC[C@@H]3O[C@H]6[C@H]5O4)CC(=O)C[C@@H]3[C@@H](OC)[C@@H](C[C@H](O)CN)O[C@H]3C[C@H]3O[C@@H](CC[C@@H]1O2)C[C@@H](C)C3=C [Eribulin],53.95 ± 0.3
18,CN1c2cc(O)c(N=NC(N)=O)cc2CC1S(=O)(=O)O (stereo not given) [Carbazochrome sodium sulfonate (AC-17)],90.4 ± 9.1
19,C#Cc1cccc(Nc2ncnc3cc(OCCOC)c(OCCO)cc23)c1,49.1 ± 7.9
20,CCOC(=O)[C@H](CCc1ccccc1)N[C@H]1CS[C@H](c2cccs2)CN(CC(=O)O)C1=O [Temocapril HCl],84.76 ± 0.83

row,Structure (SMILES),cell viability [%]
1,O=C(c1cc(Cc2n[nH]c(=O)c3ccccc23)ccc1F)N1CCN(C(=O)C2CC2)CC1,92.3 ± 8.4
2,CCCCNC(=O)NS(=O)(=O)c1ccc(C)cc1 [Tolbutamide],96.4 ± 6.1
3,C=C1c2cccc(O)c2C(O)=C2C(=O)[C@]3(O)C(O)=C(C(N)=O)C(=O)[C@@H](N(C)C)[C@@H]3[C@@H](O)[C@H]12 [Methacycline HCl],108.4 ± 0.2
4,CC(C)(OCc1nn(Cc2ccccc2)c2ccccc12)C(=O)O [Bindarit],104 ± 7.1
5,O=C(O)C1(C(=O)O)CCC1.[NH2-].[NH2-].[Pt+2] [Carboplatin],61.9 ± 9.4
6,"C/C=C1\NC(=O)[C@H]2CSSCC/C=C/[C@H](CC(=O)N[C@H](C(C)C)C(=O)N2)OC(=O)[C@H](C(C)C)NC1=O [Romidepsin (FK228, Depsipeptide)]",22.2 ± 22
7,CC(=O)OCC(=O)[C@@]1(O)CC[C@H]2[C@@H]3CCC4=CC(=O)CC[C@]4(C)[C@H]3C(=O)C[C@@]21C [Cortisone acetate],114 ± 4.4
8,CC[C@]1(O)C[C@@H]2CN(CCc3c([nH]c4ccccc34)[C@@](C(=O)OC)(c3cc4c(cc3OC)N(C)[C@H]3[C@@](O)(C(=O)OC)[C@H](OC(C)=O)[C@]5(CC)C=CCN6CC[C@]43[C@@H]65)C2)C1 [Vinblastine sulfate],43.6 ± 2.9
9,Nc1nc(F)nc2c1ncn2[C@@H]1O[C@H](CO)[C@@H](O)[C@@H]1O [Fludarabine],114 ± 29
10,CNC(=O)c1ccc(N2C(=S)N(c3ccc(C#N)c(C(F)(F)F)c3)C(=O)C2(C)C)cc1F [Enzalutamide (MDV3100)],99.7 ± 15
11,C[C@H](NC(=O)Cc1cc(F)cc(F)c1)C(=O)N[C@H](C(=O)OC(C)(C)C)c1ccccc1,96.2 ± 2.6
12,Clc1ccc(C(c2ccccc2Cl)C(Cl)Cl)cc1 (stereo not given) [Mitotane],106.8 ± 1
13,O=C(O)C(=O)O.[NH-][C@@H]1CCCC[C@H]1[NH-].[Pt+2] [Oxaliplatin],103 ± 15
14,CC/C(=C(/CC)c1ccc(O)cc1)c1ccc(O)cc1 [Diethylstilbestrol],121.2 ± 0.53
15,CCN(CC)CCOc1ccc(C(=C(Cl)c2ccccc2)c2ccccc2)cc1 [Clomifene citrate],-6.65 ± 0.33
16,CCCCNc1ncc(-c2ccc(CN3CCOCC3)cn2)c(NC2CCC(O)CC2)n1 (stereo not given),43.4 ± 2
17,Cc1ccc(NC(=O)c2ccc(CN3CC[C@H](N(C)C)C3)c(C(F)(F)F)c2)cc1Nc1nccc(-c2cncnc2)n1 [Bafetinib (INNO-406)],72.1 ± 3.7
18,Nc1cccc2c1CN(C1CCC(=O)NC1=O)C2=O (stereo not given) [Lenalidomide],106 ± 3.2
19,CO[C@H]1C[C@@H]2CC[C@@H](C)[C@@](O)(O2)C(=O)C(=O)N2CCCC[C@H]2C(=O)O[C@H]([C@H](C)C[C@@H]2CC[C@@H](OC(=O)C(C)(CO)CO)[C@H](OC)C2)CC(=O)[C@H](C)/C=C(\C)[C@@H](O)[C@@H](OC)C(=O)[C@H](C)C[C@H](C)/C=C/C=C/C=C/1C,155 ± 67
20,Cc1nc(NC(=O)N2CCC[C@H]2C(N)=O)sc1-c1ccnc(C(C)(C)C(F)(F)F)c1 [Alpelisib],56.6 ± 3
